# Assay results published in publication PMC7862700, “An all-to-all approach to the identification of sequence-specific readers for epigenetic DNA modifications on cytosine”.
# Key:
# Experiment in all cases: DAPPL (digital affinity profiling via proximity ligation, sequencing); 10 mM Tris-HCl pH 7.5, 50 mM NaCl, 1 mM DTT, 4% glycerol, room temperature, 30 min; GST-TFs on glutathione beads, 16-mer random dsDNA library, 0.1% formaldehyde crosslink after washing; high values mean tight binding
# FEV = target: T1, FEV (Homo sapiens, UniProt Q99581 1-238); conditions: protein: recombinant; tags: N-terminal GST; dsDNA, one strand shown
# T1 sequence: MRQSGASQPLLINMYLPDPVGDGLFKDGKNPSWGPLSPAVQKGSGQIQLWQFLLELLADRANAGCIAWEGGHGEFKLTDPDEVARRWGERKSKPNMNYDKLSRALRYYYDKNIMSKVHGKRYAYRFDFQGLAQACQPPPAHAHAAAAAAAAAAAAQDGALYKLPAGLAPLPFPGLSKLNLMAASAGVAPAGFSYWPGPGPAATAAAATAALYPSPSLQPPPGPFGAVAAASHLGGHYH
# Method in brief: (§1)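 Binding signal is defined as a hexamer's read frequency for one factor over its frequency for the tag-only sample. To obtain reads, GST-fused human transcription factors were expressed in yeast, captured on glutathione beads, barcoded with DNA and pooled with that sample. Pools met 200 nmole of a 16-mer random double-stranded DNA library in Tris/NaCl/DTT/glycerol buffer for 30 min at room temperature before washing, 0.1% formaldehyde crosslinking, proximity ligation (BsaI/T4 ligase, 1 h, 37 °C), PCR and Illumina NextSeq500 sequencing.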
# ETV5 = ETV5 (Homo sapiens, UniProt P41161 1-510); conditions: protein: recombinant; tags: N-terminal GST; dsDNA, one strand shown
# Method in brief: as §1
# HSF1 = HSF1 (Homo sapiens, UniProt Q00613 1-529); conditions: protein: recombinant; tags: N-terminal GST; chain copies: 3; dsDNA, one strand shown
# Method in brief: as §1
# SPIC = target: T2, SPIC (Homo sapiens, UniProt Q8N5J4 1-248); conditions: protein: recombinant; tags: N-terminal GST; dsDNA, one strand shown
# T2 sequence: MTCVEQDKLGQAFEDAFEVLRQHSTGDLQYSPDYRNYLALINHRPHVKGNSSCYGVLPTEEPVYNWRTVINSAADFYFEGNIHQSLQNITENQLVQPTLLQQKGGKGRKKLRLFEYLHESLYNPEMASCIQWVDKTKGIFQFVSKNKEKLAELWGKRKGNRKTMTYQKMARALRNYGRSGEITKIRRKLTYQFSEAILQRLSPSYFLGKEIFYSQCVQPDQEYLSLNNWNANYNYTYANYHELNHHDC
# Method in brief: as §1
# ELF4 = ELF4 (Homo sapiens, UniProt Q99607 1-663); conditions: protein: recombinant; tags: N-terminal GST; dsDNA, one strand shown
# Method in brief: as §1
# ELK4 = target: T3, ELK4 (Homo sapiens, UniProt P28324-2 1-405); conditions: protein: recombinant; tags: N-terminal GST; dsDNA, one strand shown
# T3 sequence: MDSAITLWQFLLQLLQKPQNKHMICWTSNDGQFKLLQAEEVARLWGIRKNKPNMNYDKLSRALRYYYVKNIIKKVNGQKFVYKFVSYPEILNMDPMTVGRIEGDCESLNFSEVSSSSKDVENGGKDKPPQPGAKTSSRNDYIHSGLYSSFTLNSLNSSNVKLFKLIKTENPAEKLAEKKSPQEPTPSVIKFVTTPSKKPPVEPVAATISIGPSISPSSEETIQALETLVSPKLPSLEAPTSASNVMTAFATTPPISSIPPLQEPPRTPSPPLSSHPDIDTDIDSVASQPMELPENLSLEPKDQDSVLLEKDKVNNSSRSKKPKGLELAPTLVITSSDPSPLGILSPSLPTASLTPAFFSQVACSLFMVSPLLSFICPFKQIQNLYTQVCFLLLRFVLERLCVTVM
# Method in brief: as §1
# ETV2 = target: T4, ETV2 (Homo sapiens, UniProt O00321 1-342); conditions: protein: recombinant; tags: N-terminal GST; dsDNA, one strand shown
# T4 sequence: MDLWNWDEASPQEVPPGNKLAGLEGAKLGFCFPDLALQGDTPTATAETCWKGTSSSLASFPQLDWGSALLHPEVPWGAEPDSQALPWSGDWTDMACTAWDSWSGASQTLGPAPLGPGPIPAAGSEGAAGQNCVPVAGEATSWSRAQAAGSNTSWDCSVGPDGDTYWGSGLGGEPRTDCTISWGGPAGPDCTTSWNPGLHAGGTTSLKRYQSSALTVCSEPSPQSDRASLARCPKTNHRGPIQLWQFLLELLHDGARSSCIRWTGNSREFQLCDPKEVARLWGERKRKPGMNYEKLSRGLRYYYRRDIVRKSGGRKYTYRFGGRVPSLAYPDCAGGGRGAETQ
# Method in brief: as §1
# ELF3 = target: T5, ELF3 (Homo sapiens, UniProt P78545 1-371); conditions: protein: recombinant; tags: N-terminal GST; dsDNA, one strand shown
# T5 sequence: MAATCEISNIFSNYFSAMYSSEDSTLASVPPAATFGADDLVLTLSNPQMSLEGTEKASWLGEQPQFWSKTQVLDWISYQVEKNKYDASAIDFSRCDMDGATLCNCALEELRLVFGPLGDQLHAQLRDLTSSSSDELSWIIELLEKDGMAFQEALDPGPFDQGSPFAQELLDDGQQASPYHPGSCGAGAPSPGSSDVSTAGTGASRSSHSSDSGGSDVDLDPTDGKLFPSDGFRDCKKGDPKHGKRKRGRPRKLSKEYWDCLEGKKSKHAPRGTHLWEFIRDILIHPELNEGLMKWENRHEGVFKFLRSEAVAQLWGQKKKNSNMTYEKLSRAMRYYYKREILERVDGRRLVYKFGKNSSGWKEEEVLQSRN
# Method in brief: as §1
# CRX = CRX (Homo sapiens, UniProt O43186 1-299); conditions: protein: recombinant; tags: N-terminal GST; dsDNA, one strand shown
# Method in brief: as §1
# ETV1 = ETV1 (Homo sapiens, UniProt P50549 1-477); conditions: protein: recombinant; tags: N-terminal GST; dsDNA, one strand shown
# Method in brief: as §1
# ERF = target: T6, ERF (Homo sapiens, UniProt P50548 1-548); conditions: protein: recombinant; tags: N-terminal GST; dsDNA, one strand shown
# T6 sequence: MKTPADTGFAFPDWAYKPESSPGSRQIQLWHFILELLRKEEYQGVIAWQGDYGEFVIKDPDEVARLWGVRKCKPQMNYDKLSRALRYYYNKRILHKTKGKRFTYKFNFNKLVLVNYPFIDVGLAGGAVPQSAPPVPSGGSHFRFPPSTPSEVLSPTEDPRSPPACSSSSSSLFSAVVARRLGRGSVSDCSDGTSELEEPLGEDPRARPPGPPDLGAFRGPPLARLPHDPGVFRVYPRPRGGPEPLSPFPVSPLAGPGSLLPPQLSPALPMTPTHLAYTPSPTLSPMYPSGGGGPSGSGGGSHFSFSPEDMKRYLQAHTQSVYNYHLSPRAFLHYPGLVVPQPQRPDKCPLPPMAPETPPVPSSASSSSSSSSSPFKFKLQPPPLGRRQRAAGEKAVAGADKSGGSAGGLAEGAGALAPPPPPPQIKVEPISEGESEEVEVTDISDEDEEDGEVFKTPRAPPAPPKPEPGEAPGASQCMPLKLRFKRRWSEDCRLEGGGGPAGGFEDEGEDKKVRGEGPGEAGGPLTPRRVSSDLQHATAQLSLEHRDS
# Method in brief: as §1
# ETV3L = target: T7, ETV3L (Homo sapiens, UniProt Q6ZN32 1-361); conditions: protein: recombinant; tags: N-terminal GST; dsDNA, one strand shown
# T7 sequence: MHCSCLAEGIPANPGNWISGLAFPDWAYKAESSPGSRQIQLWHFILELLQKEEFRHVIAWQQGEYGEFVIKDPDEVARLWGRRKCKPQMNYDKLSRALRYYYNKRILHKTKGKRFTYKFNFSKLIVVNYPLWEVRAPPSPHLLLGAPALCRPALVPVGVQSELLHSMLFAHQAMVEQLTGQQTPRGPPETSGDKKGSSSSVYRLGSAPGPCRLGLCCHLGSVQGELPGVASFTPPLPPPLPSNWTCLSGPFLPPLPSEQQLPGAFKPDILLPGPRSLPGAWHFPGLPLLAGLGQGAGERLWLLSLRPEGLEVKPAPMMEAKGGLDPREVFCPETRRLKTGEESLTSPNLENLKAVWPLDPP
# Method in brief: as §1
# ETS2 = target: T8, ETS2 (Homo sapiens, UniProt P15036 1-469); conditions: protein: recombinant; tags: N-terminal GST; dsDNA, one strand shown
# T8 sequence: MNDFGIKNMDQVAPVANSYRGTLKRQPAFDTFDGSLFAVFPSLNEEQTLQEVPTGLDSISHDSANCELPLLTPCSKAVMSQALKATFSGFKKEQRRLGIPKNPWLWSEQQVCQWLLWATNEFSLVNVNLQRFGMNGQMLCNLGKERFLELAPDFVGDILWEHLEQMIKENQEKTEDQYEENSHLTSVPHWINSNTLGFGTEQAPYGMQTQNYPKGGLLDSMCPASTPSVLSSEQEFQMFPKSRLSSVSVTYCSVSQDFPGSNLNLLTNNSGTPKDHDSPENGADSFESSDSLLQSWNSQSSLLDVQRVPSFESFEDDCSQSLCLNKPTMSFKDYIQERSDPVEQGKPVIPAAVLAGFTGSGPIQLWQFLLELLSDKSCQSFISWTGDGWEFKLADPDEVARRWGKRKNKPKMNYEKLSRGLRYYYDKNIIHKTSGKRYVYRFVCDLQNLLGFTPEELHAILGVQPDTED
# Method in brief: as §1
# SPDEF = target: T9, SPDEF (Homo sapiens, UniProt O95238 1-335); conditions: protein: recombinant; tags: N-terminal GST; dsDNA, one strand shown
# T9 sequence: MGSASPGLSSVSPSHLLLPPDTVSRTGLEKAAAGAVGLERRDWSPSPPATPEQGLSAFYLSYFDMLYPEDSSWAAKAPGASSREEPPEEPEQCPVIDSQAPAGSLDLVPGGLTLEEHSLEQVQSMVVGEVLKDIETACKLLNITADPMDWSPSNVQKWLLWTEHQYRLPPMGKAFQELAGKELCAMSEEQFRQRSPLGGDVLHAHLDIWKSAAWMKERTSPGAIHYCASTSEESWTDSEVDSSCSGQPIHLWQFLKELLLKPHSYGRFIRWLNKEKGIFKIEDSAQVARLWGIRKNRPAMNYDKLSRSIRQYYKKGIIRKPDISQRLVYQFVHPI
# Method in brief: as §1
# ETV7 = target: T10, ETV7 (Homo sapiens, UniProt Q9Y603 1-341); conditions: protein: recombinant; tags: N-terminal GST; dsDNA, one strand shown
# T10 sequence: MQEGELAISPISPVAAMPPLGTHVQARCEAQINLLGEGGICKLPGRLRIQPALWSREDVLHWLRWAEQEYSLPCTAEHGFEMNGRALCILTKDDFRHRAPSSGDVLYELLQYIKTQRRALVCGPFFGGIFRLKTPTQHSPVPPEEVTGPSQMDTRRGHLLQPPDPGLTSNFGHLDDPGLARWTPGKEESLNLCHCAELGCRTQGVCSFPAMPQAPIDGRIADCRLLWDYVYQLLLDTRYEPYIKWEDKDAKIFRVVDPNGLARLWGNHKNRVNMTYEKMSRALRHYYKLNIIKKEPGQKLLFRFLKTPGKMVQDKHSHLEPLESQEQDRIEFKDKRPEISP
# Method in brief: as §1
# ELF5 = target: T11, ELF5 (Homo sapiens, UniProt Q9UKW6-2 1-255); conditions: protein: recombinant; tags: N-terminal GST; dsDNA, one strand shown
# T11 sequence: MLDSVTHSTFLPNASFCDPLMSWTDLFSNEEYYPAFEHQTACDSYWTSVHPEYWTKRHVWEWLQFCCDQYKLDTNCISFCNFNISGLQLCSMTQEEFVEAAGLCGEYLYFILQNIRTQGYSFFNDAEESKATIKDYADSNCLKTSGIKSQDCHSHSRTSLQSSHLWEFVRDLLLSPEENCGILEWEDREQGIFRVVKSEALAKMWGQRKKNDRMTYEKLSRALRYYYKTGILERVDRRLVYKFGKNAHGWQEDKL
# Method in brief: as §1
# ETV3 = target: T12, ETV3 (Homo sapiens, UniProt P41162-2 1-143); conditions: protein: recombinant; tags: N-terminal GST; dsDNA, one strand shown
# T12 sequence: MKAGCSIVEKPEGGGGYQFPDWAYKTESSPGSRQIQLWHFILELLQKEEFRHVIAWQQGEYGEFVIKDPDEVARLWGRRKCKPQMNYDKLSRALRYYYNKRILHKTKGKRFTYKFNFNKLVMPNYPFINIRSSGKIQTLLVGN
# Method in brief: as §1
# ETV6 = ETV6 (Homo sapiens, UniProt P41212 1-452); conditions: protein: recombinant; tags: N-terminal GST; dsDNA, one strand shown
# Method in brief: as §1
# Chain of CRX (O43186 whole entry): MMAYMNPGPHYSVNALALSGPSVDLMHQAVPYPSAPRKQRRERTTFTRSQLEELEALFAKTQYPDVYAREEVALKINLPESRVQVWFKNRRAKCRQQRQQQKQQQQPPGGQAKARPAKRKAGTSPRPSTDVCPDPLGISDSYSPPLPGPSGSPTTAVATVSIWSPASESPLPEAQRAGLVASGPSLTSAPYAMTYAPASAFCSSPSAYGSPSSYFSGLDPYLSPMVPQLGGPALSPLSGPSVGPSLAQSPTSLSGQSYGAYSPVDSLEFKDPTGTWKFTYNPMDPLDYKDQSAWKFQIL
# Chain of ETV5 (P41161 whole entry): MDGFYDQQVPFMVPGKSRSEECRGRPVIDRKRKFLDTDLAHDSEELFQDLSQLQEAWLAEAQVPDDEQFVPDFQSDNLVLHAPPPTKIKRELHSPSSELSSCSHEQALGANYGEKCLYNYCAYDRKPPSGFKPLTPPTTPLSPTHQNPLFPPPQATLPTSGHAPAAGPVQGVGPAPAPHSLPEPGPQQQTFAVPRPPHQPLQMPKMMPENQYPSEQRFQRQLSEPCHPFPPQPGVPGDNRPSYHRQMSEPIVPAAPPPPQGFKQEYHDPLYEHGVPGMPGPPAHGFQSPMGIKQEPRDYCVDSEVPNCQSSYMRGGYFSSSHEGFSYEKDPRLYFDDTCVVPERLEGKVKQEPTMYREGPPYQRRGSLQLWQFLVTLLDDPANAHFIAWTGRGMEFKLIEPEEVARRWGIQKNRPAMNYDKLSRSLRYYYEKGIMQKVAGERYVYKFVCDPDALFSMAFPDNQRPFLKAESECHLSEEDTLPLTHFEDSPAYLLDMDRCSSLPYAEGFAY
# Chain of ELF4 (Q99607 whole entry): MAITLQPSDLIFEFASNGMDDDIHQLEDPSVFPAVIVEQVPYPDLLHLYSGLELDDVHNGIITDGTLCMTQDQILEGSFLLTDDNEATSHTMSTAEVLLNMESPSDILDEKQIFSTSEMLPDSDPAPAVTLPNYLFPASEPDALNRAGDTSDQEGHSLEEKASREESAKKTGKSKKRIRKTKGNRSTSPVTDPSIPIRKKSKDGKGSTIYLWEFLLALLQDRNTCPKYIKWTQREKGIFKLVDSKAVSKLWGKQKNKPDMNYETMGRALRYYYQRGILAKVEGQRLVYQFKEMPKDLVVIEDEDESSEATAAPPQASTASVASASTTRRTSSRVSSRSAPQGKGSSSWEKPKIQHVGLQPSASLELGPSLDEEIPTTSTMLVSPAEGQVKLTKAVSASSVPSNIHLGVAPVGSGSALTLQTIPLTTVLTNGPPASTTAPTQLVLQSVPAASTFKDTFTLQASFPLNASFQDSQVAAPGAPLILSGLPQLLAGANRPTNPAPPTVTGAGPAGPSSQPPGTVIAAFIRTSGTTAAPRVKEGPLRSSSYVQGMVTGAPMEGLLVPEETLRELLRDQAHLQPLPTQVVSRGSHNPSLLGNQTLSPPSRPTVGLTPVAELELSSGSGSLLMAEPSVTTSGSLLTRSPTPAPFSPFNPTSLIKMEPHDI
# Chain of ETV6 (P41212 whole entry): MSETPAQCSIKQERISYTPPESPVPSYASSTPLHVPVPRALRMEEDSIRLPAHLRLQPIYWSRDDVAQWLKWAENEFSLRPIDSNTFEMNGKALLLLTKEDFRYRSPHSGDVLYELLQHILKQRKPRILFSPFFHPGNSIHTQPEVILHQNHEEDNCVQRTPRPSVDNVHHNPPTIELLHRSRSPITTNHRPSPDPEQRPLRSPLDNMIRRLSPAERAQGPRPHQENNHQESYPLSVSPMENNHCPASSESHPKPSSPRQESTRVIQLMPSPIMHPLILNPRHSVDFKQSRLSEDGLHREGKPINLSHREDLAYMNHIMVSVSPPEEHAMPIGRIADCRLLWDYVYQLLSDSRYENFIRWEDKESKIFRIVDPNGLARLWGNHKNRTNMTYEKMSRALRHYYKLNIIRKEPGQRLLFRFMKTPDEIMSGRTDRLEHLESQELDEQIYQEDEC
# Chain of HSF1 (Q00613 whole entry): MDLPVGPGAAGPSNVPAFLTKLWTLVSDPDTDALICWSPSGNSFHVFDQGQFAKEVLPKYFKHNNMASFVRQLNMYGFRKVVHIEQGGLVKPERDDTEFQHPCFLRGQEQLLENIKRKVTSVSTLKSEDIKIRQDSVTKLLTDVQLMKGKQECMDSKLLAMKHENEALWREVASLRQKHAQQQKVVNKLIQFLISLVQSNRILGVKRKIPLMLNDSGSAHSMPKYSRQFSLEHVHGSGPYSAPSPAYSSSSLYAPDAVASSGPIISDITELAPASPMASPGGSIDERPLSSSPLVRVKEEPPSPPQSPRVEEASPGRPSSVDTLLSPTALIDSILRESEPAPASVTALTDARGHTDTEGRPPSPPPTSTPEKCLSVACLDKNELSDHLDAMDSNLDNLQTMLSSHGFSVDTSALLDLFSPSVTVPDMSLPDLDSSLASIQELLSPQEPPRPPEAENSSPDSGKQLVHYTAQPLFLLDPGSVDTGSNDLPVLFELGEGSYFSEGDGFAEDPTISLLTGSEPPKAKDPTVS
# Chain of ETV1 (P50549 whole entry): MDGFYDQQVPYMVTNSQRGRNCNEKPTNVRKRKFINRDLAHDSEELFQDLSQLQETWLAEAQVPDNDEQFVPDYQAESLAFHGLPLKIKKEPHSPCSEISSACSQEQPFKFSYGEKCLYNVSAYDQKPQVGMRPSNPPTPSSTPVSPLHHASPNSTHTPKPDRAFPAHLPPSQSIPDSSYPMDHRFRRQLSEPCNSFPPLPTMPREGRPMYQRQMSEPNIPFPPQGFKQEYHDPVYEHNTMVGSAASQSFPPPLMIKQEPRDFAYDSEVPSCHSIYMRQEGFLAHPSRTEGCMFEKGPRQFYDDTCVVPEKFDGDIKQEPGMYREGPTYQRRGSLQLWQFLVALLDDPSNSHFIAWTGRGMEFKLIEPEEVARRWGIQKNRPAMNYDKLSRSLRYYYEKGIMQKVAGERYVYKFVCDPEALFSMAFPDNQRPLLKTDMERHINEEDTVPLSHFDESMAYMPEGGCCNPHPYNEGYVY
sequence,measurement,setting,value
TTAATT,binding signal,FEV,"1.31 fold enrichment (6-mer frequency, TF over GST control)"
same,binding signal,ETV5,"1.49 fold enrichment (6-mer frequency, TF over GST control)"
same,binding signal,HSF1,"2.23 fold enrichment (6-mer frequency, TF over GST control)"
same,binding signal,SPIC,"1.33 fold enrichment (6-mer frequency, TF over GST control)"
same,binding signal,ELF4,"1.33 fold enrichment (6-mer frequency, TF over GST control)"
same,binding signal,ELK4,"1.3 fold enrichment (6-mer frequency, TF over GST control)"
same,binding signal,ETV2,"1.43 fold enrichment (6-mer frequency, TF over GST control)"
same,binding signal,ELF3,"1.27 fold enrichment (6-mer frequency, TF over GST control)"
same,binding signal,CRX,"3.46 fold enrichment (6-mer frequency, TF over GST control)"
same,binding signal,ETV1,"1.34 fold enrichment (6-mer frequency, TF over GST control)"
same,binding signal,ERF,"1.39 fold enrichment (6-mer frequency, TF over GST control)"
same,binding signal,ETV3L,"1.39 fold enrichment (6-mer frequency, TF over GST control)"
same,binding signal,ETS2,"1.5 fold enrichment (6-mer frequency, TF over GST control)"
same,binding signal,SPDEF,"1.3 fold enrichment (6-mer frequency, TF over GST control)"
same,binding signal,ETV7,"1.55 fold enrichment (6-mer frequency, TF over GST control)"
same,binding signal,ELF5,"1.43 fold enrichment (6-mer frequency, TF over GST control)"
same,binding signal,ETV3,"1.44 fold enrichment (6-mer frequency, TF over GST control)"
same,binding signal,ETV6,"1.4 fold enrichment (6-mer frequency, TF over GST control)"
